Measurements reported in ChEMBL document CHEMBL3988442, “University of Dundee, Small-Polar-MMV Screening Library” (2021).
For some of these results: Measured potencies and affinities stand elsewhere.

Key:
Parameters in all cases: scale not given: direction of the effect not stated beside the values
[1] = molecular target: Protein translocase subunit SecA (Escherichia coli (strain K12)) (UniProt P10408); test: Assay to Identify E. coli SecA ATPase Inhibitors; format: functional; details: 30 µM
[2] = molecular target: T1, Ubiquitin-activating enzyme e1, putative (Leishmania donovani (strain BPK282A1)) (UniProt E9BSI1); test: Leishmania donovani Ubiquitin Activating Enzyme (LdE1); format: functional; details: 30 µM
T1 sequence (whole entry): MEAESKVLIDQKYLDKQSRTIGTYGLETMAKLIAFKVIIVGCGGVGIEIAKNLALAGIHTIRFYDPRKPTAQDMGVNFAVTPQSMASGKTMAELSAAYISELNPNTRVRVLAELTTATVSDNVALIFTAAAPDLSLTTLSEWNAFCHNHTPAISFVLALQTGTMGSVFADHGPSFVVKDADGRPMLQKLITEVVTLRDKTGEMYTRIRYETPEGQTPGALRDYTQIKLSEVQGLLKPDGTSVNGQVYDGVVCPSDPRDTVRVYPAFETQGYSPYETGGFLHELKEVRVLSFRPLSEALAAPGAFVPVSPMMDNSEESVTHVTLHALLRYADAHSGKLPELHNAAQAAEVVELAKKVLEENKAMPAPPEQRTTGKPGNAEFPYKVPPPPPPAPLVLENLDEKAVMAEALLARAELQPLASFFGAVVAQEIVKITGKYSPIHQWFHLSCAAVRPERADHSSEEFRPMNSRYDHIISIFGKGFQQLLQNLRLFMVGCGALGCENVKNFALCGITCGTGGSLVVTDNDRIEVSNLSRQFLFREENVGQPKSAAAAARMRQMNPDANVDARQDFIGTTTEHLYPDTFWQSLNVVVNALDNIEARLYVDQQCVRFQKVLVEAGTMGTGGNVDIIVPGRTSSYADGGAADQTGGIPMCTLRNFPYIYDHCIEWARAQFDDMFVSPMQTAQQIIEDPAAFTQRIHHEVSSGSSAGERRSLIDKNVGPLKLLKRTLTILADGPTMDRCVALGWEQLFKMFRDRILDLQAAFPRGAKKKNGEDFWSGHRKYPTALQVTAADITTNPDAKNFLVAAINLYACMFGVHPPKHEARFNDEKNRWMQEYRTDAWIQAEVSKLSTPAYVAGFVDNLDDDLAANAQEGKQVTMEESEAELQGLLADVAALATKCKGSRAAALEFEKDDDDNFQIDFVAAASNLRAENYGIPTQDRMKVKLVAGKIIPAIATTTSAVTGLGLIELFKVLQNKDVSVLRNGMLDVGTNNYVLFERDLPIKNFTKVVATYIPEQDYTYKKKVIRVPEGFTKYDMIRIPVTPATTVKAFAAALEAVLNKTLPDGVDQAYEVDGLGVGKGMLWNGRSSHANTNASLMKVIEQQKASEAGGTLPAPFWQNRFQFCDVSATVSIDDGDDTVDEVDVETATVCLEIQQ

[3] = molecular target: AMP-activated protein kinase, AMPK (Homo sapiens) (UniProt P54646+O43741+P54619+Q9UGJ0+Q9Y478+Q13131+Q9UGI9); test: AMP-dependent Kinase enzyme assay. An in vitro enzyme assay that detects ADP turnover that is directly proportional to AMPK activity. This uses naive AMPK that is activated during the assay with MK-8722; format: functional; details: 30 µM
[4] = molecular target: Sialic acid-binding Ig-like lectin 9 (Homo sapiens) (UniProt Q9Y336); test: Hs-Siglec9 ALPHAscreen SOP 20170721; details: 10 µM
[5] = tested on: Trypanosoma cruzi; test: Trypanosoma cruzi phosphomannomutase and mannose-1-phosphate guanylyltransferase assay; format: functional; details: 10 µM
[6] = molecular target: T2, Arginase-2, mitochondrial (Homo sapiens) (UniProt P78540); test: in vitro enzyme assay to detect the production of urea directly proportional to the activity of Arginase II; format: functional; details: 33.3 µM; also: in the data most compounds retested in dose-response had high values
T2 sequence (whole entry): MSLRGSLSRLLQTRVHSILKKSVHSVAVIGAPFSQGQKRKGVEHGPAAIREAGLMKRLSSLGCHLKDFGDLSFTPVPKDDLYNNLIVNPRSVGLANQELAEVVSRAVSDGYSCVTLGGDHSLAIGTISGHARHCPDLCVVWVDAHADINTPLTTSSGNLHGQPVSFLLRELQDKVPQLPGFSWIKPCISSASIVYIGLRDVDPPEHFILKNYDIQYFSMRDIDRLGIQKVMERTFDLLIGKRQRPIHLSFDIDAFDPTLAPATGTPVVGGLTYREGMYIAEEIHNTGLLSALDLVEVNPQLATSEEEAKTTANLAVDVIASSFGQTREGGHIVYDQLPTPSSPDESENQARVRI

[7] = molecular target: T3, Proteasome subunit beta (Trypanosoma cruzi) (UniProt O96673); test: Trypanosoma cruzi proteasome chymotrypsin-like activity (TcProtChymo) assay.; also: in the data most compounds retested in dose-response had high values; format: functional; details: 9.37 µM
T3 sequence (whole entry): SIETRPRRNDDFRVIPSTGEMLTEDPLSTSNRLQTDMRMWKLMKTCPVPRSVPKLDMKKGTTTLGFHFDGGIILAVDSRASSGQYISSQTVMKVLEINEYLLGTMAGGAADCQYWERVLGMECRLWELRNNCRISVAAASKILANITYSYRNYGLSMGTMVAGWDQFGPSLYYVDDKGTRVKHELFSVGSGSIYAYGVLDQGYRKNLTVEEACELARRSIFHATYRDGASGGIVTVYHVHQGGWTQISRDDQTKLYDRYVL

[8] = species: Homo sapiens; test: To identify inhibition of the IFN signalling (Jak-Stat) pathway via expression of an eGFP reporter gene under the control of an IFN-stimulated response element (ISRE) containing MxA promoter.; format: functional; details: 30 µM
[9] = molecular target: T4, Tyrosyl-tRNA synthetase, putative (Trypanosoma cruzi (strain CL Brener)) (UniProt Q4DSP6); test: Trypanosoma cruzi tyrosyl tRNA synthetase (TcYRS) _High Tyrosine SOP; format: functional; details: 30 µM; also: in the data most compounds retested in dose-response had high values
T4 sequence (whole entry): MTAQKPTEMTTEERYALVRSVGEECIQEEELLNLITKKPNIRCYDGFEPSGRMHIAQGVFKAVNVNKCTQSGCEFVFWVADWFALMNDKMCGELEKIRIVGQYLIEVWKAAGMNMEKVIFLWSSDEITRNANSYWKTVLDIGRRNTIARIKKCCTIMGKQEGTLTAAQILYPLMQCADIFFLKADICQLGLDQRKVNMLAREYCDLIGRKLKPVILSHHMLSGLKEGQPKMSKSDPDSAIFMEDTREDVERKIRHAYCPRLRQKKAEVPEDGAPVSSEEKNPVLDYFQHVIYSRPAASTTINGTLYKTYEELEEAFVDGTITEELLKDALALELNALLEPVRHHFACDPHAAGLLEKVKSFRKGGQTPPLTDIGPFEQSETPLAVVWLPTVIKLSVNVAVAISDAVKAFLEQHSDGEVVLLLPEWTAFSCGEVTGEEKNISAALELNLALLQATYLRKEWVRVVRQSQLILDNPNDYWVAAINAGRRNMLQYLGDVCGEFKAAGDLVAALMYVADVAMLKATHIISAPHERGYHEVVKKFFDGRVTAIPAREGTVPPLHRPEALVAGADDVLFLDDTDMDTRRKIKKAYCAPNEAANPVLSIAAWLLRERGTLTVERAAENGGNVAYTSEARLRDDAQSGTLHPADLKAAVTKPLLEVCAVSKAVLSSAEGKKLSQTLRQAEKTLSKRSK

[10] = molecular target: T4, Tyrosyl-tRNA synthetase, putative (Trypanosoma cruzi (strain CL Brener)); test: Trypanosoma cruzi tyrosyl tRNA synthetase (TcYRS) SOP; format: functional; details: 30 µM
[11] = molecular target: Chromo domain-containing protein 1 (Saccharomyces cerevisiae (strain ATCC 204508 / S288c) (Baker's yeast)) (UniProt P32657); test: ScCHD-1 Enzyme Inhibition Assay; format: functional; details: 30 µM; also: in the data most compounds retested in dose-response had high values
Chain of Chromo domain-containing protein 1 (Saccharomyces cerevisiae (strain ATCC 204508 / S288c) (Baker's yeast)) (P32657 whole entry, the tested form may be a part): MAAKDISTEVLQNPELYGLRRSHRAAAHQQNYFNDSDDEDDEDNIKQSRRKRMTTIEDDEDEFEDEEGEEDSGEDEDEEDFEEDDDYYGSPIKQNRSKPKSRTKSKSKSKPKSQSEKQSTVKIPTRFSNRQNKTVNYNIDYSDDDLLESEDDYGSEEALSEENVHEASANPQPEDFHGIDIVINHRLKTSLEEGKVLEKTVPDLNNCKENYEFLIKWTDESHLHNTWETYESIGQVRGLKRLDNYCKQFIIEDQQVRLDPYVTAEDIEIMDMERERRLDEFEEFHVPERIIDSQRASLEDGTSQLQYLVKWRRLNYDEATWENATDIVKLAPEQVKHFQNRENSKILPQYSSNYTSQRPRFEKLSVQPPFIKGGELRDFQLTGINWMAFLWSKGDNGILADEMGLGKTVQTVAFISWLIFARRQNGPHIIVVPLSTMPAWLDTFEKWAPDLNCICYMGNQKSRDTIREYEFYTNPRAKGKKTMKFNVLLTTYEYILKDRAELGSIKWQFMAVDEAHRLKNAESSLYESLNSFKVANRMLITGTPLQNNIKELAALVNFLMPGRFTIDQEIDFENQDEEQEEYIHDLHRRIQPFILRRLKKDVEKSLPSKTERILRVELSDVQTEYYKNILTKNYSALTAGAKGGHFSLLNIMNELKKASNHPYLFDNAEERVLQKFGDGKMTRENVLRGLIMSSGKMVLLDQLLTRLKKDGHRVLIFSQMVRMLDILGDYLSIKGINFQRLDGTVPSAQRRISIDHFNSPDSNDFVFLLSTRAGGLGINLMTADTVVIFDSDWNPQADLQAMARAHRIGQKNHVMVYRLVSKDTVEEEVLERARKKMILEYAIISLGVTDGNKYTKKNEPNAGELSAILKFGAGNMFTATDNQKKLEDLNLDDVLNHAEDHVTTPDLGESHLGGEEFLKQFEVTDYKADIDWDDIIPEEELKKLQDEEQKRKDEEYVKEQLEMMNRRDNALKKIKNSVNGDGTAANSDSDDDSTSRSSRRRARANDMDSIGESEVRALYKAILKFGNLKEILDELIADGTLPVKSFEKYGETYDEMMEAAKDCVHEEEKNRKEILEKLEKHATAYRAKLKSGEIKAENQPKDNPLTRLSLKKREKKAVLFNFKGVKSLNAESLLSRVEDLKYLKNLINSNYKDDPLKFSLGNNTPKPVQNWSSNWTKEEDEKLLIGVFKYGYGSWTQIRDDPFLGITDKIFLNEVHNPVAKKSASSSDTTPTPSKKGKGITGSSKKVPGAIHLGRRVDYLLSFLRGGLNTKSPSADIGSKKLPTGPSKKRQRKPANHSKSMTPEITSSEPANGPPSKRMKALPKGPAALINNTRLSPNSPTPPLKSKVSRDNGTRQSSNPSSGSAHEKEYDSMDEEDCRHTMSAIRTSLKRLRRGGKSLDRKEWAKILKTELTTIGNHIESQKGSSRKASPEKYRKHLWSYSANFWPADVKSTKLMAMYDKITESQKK

Chain of Protein translocase subunit SecA (Escherichia coli (strain K12)) (P10408 whole entry): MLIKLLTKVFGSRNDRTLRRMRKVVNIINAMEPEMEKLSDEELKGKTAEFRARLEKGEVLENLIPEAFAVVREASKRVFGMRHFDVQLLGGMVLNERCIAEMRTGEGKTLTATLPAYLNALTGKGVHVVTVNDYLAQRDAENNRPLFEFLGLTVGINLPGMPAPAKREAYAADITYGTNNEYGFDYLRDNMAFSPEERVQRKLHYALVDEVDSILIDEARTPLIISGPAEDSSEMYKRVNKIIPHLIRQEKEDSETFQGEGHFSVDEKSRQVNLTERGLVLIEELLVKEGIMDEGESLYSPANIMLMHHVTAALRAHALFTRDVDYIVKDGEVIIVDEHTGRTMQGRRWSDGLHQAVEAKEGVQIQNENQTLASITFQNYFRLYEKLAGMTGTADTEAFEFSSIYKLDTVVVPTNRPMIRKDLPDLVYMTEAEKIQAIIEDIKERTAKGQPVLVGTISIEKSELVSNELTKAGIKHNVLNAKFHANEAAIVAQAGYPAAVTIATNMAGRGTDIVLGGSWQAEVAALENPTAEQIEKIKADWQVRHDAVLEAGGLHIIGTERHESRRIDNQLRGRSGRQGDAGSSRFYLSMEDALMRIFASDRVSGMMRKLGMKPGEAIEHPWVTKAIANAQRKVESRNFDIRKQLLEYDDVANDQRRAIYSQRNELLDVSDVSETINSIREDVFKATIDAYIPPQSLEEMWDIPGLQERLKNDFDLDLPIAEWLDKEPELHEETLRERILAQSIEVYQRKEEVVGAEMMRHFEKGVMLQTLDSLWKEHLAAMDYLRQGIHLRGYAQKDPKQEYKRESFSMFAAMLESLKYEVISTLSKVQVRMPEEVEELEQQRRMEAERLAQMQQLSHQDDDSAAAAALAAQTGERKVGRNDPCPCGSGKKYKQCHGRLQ
Chain of Sialic acid-binding Ig-like lectin 9 (Homo sapiens) (Q9Y336 whole entry): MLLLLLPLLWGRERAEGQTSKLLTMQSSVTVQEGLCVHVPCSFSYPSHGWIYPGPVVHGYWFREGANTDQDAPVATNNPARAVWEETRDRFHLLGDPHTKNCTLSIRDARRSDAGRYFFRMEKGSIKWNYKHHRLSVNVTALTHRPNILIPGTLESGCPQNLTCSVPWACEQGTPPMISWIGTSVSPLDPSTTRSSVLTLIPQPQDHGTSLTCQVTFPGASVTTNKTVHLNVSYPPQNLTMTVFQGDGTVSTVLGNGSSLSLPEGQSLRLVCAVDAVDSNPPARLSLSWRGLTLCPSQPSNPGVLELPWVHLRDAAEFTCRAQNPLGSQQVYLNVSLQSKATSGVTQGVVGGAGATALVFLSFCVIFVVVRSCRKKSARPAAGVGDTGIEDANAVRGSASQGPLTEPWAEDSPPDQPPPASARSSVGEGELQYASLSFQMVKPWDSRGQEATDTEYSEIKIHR

| Compound | Percent Effect [1] [%] | Percent Effect [2] [%] | Percent Effect [3] [%] | Percent Effect [4] [%] | Percent Effect [5] [%] | Percent Effect [6] [%] | Percent Effect [7] [%] | Percent Effect [8] [%] | Percent Effect [9] [%] | Percent Effect [10] [%] | Percent Effect [11] [%] |
| --- | --- | --- | --- | --- | --- | --- | --- | --- | --- | --- | --- |
| Cc1cnn(CCNCc2nc(COc3ccc(F)cc3)no2)c1 | -2.17 | 2.63 | 1.92 | 0.726 | 0.94 | 1.92 | 12.7 | 11.9 | 4.41 | -29.3 | -8.97 |
| CCCC(C)CN1CCC(n2cc(CCCO)nn2)CC1 (stereo not drawn) | -3.6 | 4.17 | -2.5 | 0.0396 | 1.46 | 1.32 | 2.28 | -7.18 | 4.21 | 5.13 | 0.69 |
| CC(C)(C(=O)NCC(N)=O)c1ccccc1F | -2.75 | -1.39 | -0.917 | -6.27 | -3.98 | -17.7 | 6.67 | -3.33 | 2.1 | 0 | -1.29 |
| O=C(c1ccc(F)cc1)N1C[C@@H]2OCCN(c3ncccn3)[C@@H]2C1 | -5.16 | 5.33 | 3.73 | 9.86 | -5.02 | -19.9 | 5.98 | -2.35 | 2.08 | 15 | -9.01 |
| CN(C)Cc1nnc(C2CCN(c3nccc(N)n3)CC2)n1C1CC1 | -4.19 | 1.39 | -3.33 | -0.797 | 1.26 | 0.442 | 8.42 | -31.4 | 5.26 | 5.13 | -3.78 |
| COCc1ccccc1NC(=O)[C@@H]1CCCN1C(=O)c1ccco1 | -0.218 | 9.72 | -5.33 | 20.1 | 2.82 | 6.62 | 12.8 | 8.02 | 1.05 | 5.13 | -1.82 |
| COc1ccc(CN2CCC3(CC2)CCN(c2ncccn2)CC3)cc1 | -2.42 | 2.7 | 0.552 | 4.9 | 5.57 | 8.6 | 1.29 | -26.6 | 0 | 5.13 | 6.6 |
| Cc1nc(C)n(C2CCCN(C(=O)COCc3ccccc3)C2)n1 (stereo not drawn) | -0.388 | 0 | 25.2 | 9.37 | 2.25 | 1.78 | -4.22 | 4.38 | 3.88 | 12.2 | -7.13 |
